# How the values were obtained:
# [1] = system: Proto-oncogene tyrosine-protein kinase receptor Ret (Homo sapiens), P07949 [Y791F]; conditions: at 1 µM
# [2] = molecular target: Macrophage-stimulating protein receptor (Homo sapiens) (UniProt Q04912); conditions: at 0.1 µM
# [3] = molecular target: Macrophage-stimulating protein receptor (Homo sapiens) (UniProt Q04912); conditions: at 1 µM
# [4] = molecular target: Proto-oncogene tyrosine-protein kinase ROS (Homo sapiens) (UniProt P08922); conditions: at 0.1 µM
# [5] = molecular target: Proto-oncogene tyrosine-protein kinase ROS (Homo sapiens) (UniProt P08922); conditions: at 1 µM
# [6] = molecular target: Proto-oncogene tyrosine-protein kinase Src (Homo sapiens) (UniProt P12931); conditions: at 0.1 µM
# [7] = molecular target: Proto-oncogene tyrosine-protein kinase Src (Homo sapiens) (UniProt P12931); conditions: at 1 µM
# [8] = molecular target: Tyrosine-protein kinase Srms (Homo sapiens) (UniProt Q9H3Y6); conditions: at 0.1 µM
# [9] = molecular target: Tyrosine-protein kinase Srms (Homo sapiens) (UniProt Q9H3Y6); conditions: at 1 µM
# [10] = molecular target: Tyrosine-protein kinase SYK (Homo sapiens) (UniProt P43405); conditions: at 0.1 µM
# [11] = molecular target: Tyrosine-protein kinase SYK (Homo sapiens) (UniProt P43405); conditions: at 1 µM
# [12] = molecular target: T1, Tyrosine-protein kinase Tec (Homo sapiens) (UniProt P42680); conditions: at 0.1 µM
# T1 sequence (whole entry): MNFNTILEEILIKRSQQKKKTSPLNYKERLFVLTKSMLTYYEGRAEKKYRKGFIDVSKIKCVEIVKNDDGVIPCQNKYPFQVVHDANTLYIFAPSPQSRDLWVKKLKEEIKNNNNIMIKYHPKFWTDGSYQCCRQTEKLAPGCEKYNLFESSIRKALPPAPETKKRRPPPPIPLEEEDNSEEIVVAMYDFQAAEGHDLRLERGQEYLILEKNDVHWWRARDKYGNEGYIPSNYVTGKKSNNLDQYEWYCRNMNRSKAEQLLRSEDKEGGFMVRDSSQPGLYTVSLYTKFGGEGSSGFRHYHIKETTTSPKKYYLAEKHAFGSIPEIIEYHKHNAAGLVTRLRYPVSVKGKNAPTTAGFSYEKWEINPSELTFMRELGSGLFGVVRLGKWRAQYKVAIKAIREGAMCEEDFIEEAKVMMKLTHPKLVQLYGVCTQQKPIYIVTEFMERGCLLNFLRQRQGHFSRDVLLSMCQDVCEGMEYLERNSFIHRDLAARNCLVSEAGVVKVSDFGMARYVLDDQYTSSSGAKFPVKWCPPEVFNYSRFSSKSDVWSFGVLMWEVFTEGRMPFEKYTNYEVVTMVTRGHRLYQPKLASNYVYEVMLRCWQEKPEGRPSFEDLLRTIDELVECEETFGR
# [13] = molecular target: T1, Tyrosine-protein kinase Tec (Homo sapiens); conditions: at 1 µM
# [14] = molecular target: Angiopoietin-1 receptor (Homo sapiens) (UniProt Q02763); conditions: at 0.1 µM
# [15] = molecular target: Angiopoietin-1 receptor (Homo sapiens) (UniProt Q02763); conditions: at 1 µM
# [16] = molecular target: T2, Non-receptor tyrosine-protein kinase TNK1 (Homo sapiens) (UniProt Q13470); conditions: at 0.1 µM
# T2 sequence (whole entry): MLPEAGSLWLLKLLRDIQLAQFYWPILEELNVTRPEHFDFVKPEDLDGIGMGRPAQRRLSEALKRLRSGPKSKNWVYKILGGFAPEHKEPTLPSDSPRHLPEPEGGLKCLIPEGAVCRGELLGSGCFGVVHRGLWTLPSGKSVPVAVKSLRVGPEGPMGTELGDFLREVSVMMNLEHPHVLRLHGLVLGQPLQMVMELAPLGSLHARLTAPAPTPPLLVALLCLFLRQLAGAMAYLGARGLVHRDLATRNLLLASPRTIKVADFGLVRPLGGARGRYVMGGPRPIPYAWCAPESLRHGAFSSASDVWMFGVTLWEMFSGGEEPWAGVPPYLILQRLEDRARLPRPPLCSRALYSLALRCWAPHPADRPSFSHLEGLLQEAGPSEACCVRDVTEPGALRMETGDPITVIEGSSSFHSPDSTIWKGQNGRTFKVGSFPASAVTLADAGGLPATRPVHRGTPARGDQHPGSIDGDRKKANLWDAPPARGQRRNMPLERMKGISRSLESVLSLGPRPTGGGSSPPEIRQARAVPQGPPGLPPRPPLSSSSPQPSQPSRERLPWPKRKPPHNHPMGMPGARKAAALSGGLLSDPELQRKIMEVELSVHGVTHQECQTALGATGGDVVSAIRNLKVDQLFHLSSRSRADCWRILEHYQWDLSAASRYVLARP
# [17] = molecular target: T2, Non-receptor tyrosine-protein kinase TNK1 (Homo sapiens); conditions: at 1 µM
# [18] = molecular target: Activated CDC42 kinase 1 (Homo sapiens) (UniProt Q07912); conditions: at 0.1 µM
# [19] = molecular target: Activated CDC42 kinase 1 (Homo sapiens) (UniProt Q07912); conditions: at 1 µM
# [20] = molecular target: High affinity nerve growth factor receptor (Homo sapiens) (UniProt P04629); conditions: at 0.1 µM;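 also: each value is a mean of replicate percent inhibition readings against TRKA kinase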
# Chain of High affinity nerve growth factor receptor (Homo sapiens) (P04629 33-796 limits assumed): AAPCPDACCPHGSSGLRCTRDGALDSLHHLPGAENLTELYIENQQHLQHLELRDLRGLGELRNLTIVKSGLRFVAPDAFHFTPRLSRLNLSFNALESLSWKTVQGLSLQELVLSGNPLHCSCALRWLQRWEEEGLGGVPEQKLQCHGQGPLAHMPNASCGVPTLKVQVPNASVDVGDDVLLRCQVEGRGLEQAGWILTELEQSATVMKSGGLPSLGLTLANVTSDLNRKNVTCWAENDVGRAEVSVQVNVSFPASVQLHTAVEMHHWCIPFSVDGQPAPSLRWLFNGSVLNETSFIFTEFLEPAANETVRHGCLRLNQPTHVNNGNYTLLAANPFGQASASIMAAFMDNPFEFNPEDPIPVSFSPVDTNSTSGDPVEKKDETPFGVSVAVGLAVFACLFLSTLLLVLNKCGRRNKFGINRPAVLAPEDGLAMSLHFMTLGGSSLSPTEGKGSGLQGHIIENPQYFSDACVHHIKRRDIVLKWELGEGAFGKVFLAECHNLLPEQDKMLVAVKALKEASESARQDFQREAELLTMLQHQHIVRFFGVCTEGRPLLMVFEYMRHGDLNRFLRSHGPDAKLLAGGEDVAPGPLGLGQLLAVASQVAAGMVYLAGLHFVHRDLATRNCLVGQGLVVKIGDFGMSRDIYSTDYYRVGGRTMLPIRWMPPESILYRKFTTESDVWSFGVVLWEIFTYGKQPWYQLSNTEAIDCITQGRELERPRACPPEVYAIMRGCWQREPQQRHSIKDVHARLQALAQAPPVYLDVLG
# Chain of Tyrosine-protein kinase Srms (Homo sapiens) (Q9H3Y6 whole entry): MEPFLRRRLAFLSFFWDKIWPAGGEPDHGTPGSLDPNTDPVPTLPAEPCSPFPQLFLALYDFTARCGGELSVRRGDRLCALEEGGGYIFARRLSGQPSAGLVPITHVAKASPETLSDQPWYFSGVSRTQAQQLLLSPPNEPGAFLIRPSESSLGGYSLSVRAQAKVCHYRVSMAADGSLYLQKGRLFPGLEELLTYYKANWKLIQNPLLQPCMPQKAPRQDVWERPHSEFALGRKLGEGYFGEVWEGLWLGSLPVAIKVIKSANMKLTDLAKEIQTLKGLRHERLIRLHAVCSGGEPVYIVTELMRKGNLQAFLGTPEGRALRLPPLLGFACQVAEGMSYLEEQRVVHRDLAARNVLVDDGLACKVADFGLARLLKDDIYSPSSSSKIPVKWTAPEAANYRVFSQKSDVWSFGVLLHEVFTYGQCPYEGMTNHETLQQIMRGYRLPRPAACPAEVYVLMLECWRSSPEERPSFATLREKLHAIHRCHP
# Chain of Proto-oncogene tyrosine-protein kinase Src (Homo sapiens) (P12931 2-536 limits assumed): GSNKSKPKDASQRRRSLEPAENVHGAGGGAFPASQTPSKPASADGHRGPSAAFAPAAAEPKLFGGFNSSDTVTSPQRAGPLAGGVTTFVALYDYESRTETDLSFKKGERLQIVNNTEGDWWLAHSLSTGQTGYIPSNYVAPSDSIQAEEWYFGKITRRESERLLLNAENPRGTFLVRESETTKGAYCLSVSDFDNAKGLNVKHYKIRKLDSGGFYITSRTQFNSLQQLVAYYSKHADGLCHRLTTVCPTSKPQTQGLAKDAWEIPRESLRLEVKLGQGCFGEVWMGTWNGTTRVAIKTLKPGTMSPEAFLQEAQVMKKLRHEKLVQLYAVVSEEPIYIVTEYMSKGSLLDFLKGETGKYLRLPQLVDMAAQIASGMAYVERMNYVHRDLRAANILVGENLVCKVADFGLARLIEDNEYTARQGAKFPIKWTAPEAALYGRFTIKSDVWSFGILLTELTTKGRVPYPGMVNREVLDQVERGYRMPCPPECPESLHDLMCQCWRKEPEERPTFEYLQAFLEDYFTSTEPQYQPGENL
# Chain of Proto-oncogene tyrosine-protein kinase ROS (Homo sapiens) (P08922 whole entry): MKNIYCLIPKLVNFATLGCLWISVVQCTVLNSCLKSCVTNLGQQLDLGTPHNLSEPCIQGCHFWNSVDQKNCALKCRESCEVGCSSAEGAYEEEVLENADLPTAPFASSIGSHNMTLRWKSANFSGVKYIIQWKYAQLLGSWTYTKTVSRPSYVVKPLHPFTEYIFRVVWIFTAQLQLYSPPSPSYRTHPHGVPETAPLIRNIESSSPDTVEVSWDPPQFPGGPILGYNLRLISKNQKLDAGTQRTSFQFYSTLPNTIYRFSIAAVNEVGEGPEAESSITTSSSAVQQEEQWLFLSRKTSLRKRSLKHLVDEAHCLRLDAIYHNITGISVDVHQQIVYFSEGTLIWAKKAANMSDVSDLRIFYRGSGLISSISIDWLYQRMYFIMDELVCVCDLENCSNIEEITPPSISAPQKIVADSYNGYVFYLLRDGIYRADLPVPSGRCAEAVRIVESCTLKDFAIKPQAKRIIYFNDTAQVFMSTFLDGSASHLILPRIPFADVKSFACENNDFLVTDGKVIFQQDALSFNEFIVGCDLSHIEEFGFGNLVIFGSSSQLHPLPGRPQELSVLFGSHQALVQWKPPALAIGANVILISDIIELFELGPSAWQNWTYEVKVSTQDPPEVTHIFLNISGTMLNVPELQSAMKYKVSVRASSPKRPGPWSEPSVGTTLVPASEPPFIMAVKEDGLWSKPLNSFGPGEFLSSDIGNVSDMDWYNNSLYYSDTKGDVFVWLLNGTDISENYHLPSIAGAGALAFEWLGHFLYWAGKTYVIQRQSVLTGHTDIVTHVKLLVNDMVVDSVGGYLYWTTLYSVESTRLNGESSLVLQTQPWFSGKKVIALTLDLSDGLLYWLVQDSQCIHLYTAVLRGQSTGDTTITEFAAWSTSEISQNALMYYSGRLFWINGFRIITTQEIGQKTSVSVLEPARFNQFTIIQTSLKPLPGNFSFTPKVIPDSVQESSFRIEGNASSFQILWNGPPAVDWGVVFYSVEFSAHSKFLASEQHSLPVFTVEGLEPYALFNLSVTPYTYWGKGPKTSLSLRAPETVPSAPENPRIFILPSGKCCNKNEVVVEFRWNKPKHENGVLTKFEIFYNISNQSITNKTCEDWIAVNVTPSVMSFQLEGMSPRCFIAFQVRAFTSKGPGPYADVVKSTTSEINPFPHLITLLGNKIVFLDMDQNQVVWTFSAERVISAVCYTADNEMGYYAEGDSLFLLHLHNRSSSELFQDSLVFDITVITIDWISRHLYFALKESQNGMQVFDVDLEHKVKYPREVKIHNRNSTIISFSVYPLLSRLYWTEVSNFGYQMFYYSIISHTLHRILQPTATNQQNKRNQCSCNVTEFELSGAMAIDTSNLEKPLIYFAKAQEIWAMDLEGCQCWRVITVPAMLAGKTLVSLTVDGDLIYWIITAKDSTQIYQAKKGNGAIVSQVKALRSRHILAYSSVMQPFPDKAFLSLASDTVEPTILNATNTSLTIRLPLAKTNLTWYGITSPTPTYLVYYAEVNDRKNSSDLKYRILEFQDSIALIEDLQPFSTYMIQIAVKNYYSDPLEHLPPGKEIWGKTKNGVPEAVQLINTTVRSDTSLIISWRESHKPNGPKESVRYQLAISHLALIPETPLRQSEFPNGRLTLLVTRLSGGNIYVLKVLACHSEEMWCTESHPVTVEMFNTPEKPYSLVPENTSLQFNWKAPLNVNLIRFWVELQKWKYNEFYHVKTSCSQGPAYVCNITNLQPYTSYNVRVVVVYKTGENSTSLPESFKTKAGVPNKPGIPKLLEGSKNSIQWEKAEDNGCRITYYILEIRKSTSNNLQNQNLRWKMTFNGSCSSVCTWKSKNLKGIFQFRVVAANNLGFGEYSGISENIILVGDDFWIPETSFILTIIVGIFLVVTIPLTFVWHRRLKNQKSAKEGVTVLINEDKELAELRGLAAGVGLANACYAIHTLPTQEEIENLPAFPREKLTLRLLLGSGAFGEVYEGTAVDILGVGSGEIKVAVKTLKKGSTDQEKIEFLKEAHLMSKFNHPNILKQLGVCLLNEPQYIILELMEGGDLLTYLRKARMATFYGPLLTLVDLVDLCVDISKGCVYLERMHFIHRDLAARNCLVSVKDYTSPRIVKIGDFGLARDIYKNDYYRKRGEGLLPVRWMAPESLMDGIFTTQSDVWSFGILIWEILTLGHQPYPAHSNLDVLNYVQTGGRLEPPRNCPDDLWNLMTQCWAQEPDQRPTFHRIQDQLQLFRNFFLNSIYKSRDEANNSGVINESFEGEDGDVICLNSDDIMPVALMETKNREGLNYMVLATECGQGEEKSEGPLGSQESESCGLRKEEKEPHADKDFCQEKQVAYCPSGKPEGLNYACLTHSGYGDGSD
Compound,inhibition [1],inhibition [2],inhibition [3],inhibition [4],inhibition [5],inhibition [6],inhibition [7],inhibition [8],inhibition [9],inhibition [10],inhibition [11],inhibition [12],inhibition [13],inhibition [14],inhibition [15],inhibition [16],inhibition [17],inhibition [18],inhibition [19],inhibition [20]
Cc1cccc(Nc2ncc(-c3ccccc3)o2)c1,6.11%,3.38%,-0.6%,6.3%,7.89%,8.62%,19.3%,0.16%,-0.12%,1.35%,2.98%,6.33%,4.84%,5.06%,4.9%,1.78%,4.17%,1.1%,3.4%,0.19%
Nc1nc(-c2cccc(Cl)c2)c(-c2ccc3ncccc3n2)s1,15.2%,4.75%,10.5%,6.74%,11.4%,4.18%,13.6%,-1.79%,-1.08%,-2.15%,-0.99%,5.56%,5.26%,4.2%,5.76%,3.08%,11.5%,3.52%,2.83%,2.32%
CCn1c(-c2nonc2N)nc2c(C#CC(C)(C)O)nc(OC[C@H](N)c3ccccc3)cc21,41.3%,4.34%,-1.45%,9.15%,9.48%,8.29%,13.7%,2.09%,1.99%,2.17%,4.13%,6.27%,3.05%,5.91%,6.74%,1.23%,-4.26%,0.7%,3.88%,0.42%
CCn1c(-c2nonc2N)nc2c(C#CC(C)(C)O)ncc(OC3CCNCC3)c21,17.1%,-2.24%,0.48%,7.34%,6.9%,7.32%,11.4%,0.02%,1.37%,2.08%,1.12%,5.92%,3.33%,4.81%,7.95%,1.33%,0.26%,0.61%,1.17%,2.16%
CN1CCC(n2cnc(-c3ccc(F)cc3)c2-c2ccnc(Nc3ccccc3)n2)CC1,36.2%,2.65%,4%,1.54%,4%,9.92%,11.8%,1.77%,3.09%,1.08%,0.18%,3.59%,3.4%,2.95%,4.52%,-0.22%,7.4%,0.74%,2.45%,-0.03%
CCCN1CCC(c2ccc(Nc3nc(Nc4cc(F)ccc4C(N)=O)c4cc[nH]c4n3)c(OC)c2)CC1,35.8%,8.19%,8.86%,60.7%,81.3%,-0.59%,15.3%,1.02%,14.8%,-9.2%,73.4%,2.15%,7.76%,2.84%,4.59%,46.4%,92.8%,5.57%,44.3%,1.74%
c1ccc(COc2ccc(Nc3ncnc4ccc(-c5ccco5)cc34)cc2)cc1,1.21%,4.01%,7.76%,2.59%,3.28%,0.54%,1.64%,0.68%,0.99%,-0.45%,-0.46%,1.31%,3.25%,2.64%,3.4%,1.53%,5.09%,-0.27%,0.03%,-2.34%
COc1ccc(CNC(=O)c2ccc(-c3cc(-c4nnc(C)o4)ccc3C)cc2)cc1,19.9%,10.5%,3.7%,6.1%,5.4%,1.18%,2.9%,3.8%,8.13%,2.81%,0.6%,2.72%,3.52%,3.37%,8.26%,6.31%,16%,3.84%,6%,-2.81%
FC(F)(F)c1cccc(-c2nn3ncccc3c2-c2ccnc(Nc3ccc4c(c3)OCCO4)n2)c1,22.1%,5.16%,4.5%,1.05%,4.18%,12.8%,47.9%,0.82%,2.59%,0.9%,-1.91%,4.21%,15.5%,4.09%,10.6%,1.44%,5.7%,0.31%,0.47%,1.71%
O=C(Nc1n[nH]c2cc(-c3ccc(F)cc3)ccc12)C1CC1,2.03%,3.73%,1.45%,4.52%,6.57%,0.9%,6.35%,-1.28%,-0.73%,-3.9%,1.05%,3.06%,4.11%,1.89%,6.64%,0.9%,5.38%,0.53%,1.19%,4.77%
N#Cc1c(NC(=O)CN2CCOCC2)sc2c1CCCC2,8.63%,-0.19%,6.37%,6.7%,13%,-1.56%,7.9%,-1.35%,0.73%,-0.42%,-1.53%,3.74%,7.22%,2.61%,4.26%,3.32%,8.64%,1.58%,3.21%,3.46%
COc1cc2c(cc1Nc1nc(Nc3ccsc3C(N)=O)c3cc[nH]c3n1)N(C(=O)CN(C)C)CCC2(C)C,18.7%,-4.25%,28.9%,79.7%,83.1%,0.33%,11.7%,-1.82%,-3.22%,-6.01%,4.93%,5.38%,8.93%,1.06%,3.63%,60.5%,89.3%,6.79%,43.5%,2.83%
NC(=O)c1sc(-n2cnc3ccc(C(F)(F)F)cc32)cc1OCc1ccccc1Br,11.1%,4.35%,5.41%,3.4%,9.36%,1.66%,10.1%,-1.61%,-2.09%,-5.63%,0.09%,2.5%,2.78%,2.27%,3.55%,1.47%,9.04%,0.36%,0.65%,4.01%
CCNC(=O)O[C@H]1CN[C@H](C#Cc2cc3ncnc(Nc4ccc(OCc5cccc(F)c5)c(Cl)c4)c3s2)C1,2.83%,3.96%,3.52%,4.68%,3.52%,0.25%,6.91%,-0.91%,-2.79%,-1.96%,0.53%,4.9%,5.79%,1.23%,3.88%,3.2%,10.3%,1.33%,1.05%,4.7%

# — ChEMBL document CHEMBL1961873, “Compounds: GSK PKIS; Assays: Nanosyn kinase panel” (2012)
